IL1B secr inh: inhibitors of inflammasome signaling (IL-1 beta secretion); THP-1 LPS/ATP IL-1B secretion, AlphaLISA, 16 h; hits give low values; activity change, % at 57.5 µM; 360,000 compounds, 4.7% hits; AID 743279; in the data active = activity change below about -50%; inconclusive = mostly about -30% to -49%
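Secreted IL-1B measured by AlphaLISA bead assay after 16 h compound exposure of THP-1 cells; compounds (final up to 57.5 uM) added 1 h before LPS (250 ng/mL) and ATP (1.25 mM) stimulation; lower signal means less secretion.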
HT1080 IDH1KD tx: kills HT-1080 cells with IDH1 knockdown | 360,000 compounds, 2% hits | Potency, µM (series often up to 46.1 µM), for the others: at the highest dose activity, negative = toxicity, most hits filed as cytotoxic | HT-1080 IDH1 knockdown viability, ATP luminescence, 48 h | AID 686971;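 note: potency is the fitted concentration of half-maximal effect; 0% = DMSO wells and -100% = cell-free medium wells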
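Using the IDH1-knockdown HT-1080 line run in the same batch and compound series as the NT line, viability after 48 h at 37 °C was determined by CellTiter-Glo luminescence and expressed as % activity.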
TDP1 cell CPT: DT40-hTDP1 cell growth loss with CPT. chicken DT40 Tdp1-/-;hTDP1 cells + 20 nM CPT, ATP luminescence, 48 h. Potency, µM (doses to about 46.2 µM), inactives show at the highest dose activity change, negative = growth inhibition, actives largely listed as inhibitors. 420,000 compounds, 12% hits; note: potency is the fitted concentration of half-maximal effect; nearly all actives have a fitted effect of over 55% in size
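Cell growth measured by CellTiter-Glo luminescence after a minimum 48 h, 37 C compound exposure with 20 nM CPT in Tdp1-knockout DT40 cells stably expressing hTDP1, seeded 400/well; qHTS titration format.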
HT1080NT lethal: kills 2HG-producing HT-1080-NT fibrosarcoma cells. HT-1080-NT fibrosarcoma viability, CellTiter-Glo ATP luminescence, 48 h. Potency, µM (top dose mostly 46.1 µM), without a hit: at the highest dose activity, negative = less viability, usual class: cytotoxic. 360,000 compounds, 1.6% hits. AID 686970;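 note: NT is the 2HG producing partner of a matched IDH1 knockdown line; potency is the fitted concentration of half-maximal effect; 0% = DMSO-treated cells and -100% = media-only wells without cells; nearly all actives have a fitted effect of over 55% in size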
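A 48-hour cytotoxicity screen used HT-1080-NT cells plated 2 hours before compound delivery. ATP-based CellTiter-Glo luminescence measured viability, normalized to DMSO and no-cell controls.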
DT40 TDP1 no CPT: qHTS for Inhibitors of human tyrosyl-DNA phosphodiesterase 1 (TDP1): qHTS in cells in absence of CPT. DT40 Tdp1-/- hTDP1 cells, no CPT, ATP luminescence, 48 h. Potency, µM (highest dose often 46.2 µM), inactives show at the top dose activity change, negative = growth inhibition, most hits filed as inhibitors. 420,000 compounds, 15% hits; note: potency is the fitted concentration of half-maximal effect; nearly all actives have a fitted effect of over 55% in size
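Chicken DT40 Tdp1-/- cells complemented with human TDP1, screened without camptothecin (DMSO vehicle only), 400 cells/well. Compounds pin-transferred, cells incubated at 37 °C for at least 48 hr. Growth read as ATP-dependent luminescence (CellTiter-Glo, 30 min at RT).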
uPA surface inh: inhibitors of cell surface uPA generation. cell surface uPA generation assay, qHTS. Potency, µM (top dose mostly 38.3 µM), for inactives: at the top dose activity change, negative = inhibition, hits mostly inhibitors. 330,000 compounds, 0.31% hits. AID 540303; active = well fitted inhibition curve with a large enough effect; inconclusive = small, poorly fitted or top-dose-only effect; inactive = no such curve, though single readings can be large or run the other way; tested in mouse RAW 264.7 cells; note: potency is the fitted concentration of half-maximal effect; nearly all actives have a fitted effect of over 55% in size
* hit, by the source's call; ? = inconclusive; . = not tested or not shown. Sampled rows, rich in hits. Any-hit rate of the full collection: about 19%. Unless noted, calls come from the whole dose curve; as a rule, active = well fitted curve in the direction sought with a large enough effect; inconclusive = small, poorly fitted or top-dose-only effect, or another doubt; inactive = no such curve, though single readings can be large; an effect the other way counts as inactive or inconclusive. Unless noted, % is set by controls: 0 for no effect and ±100 for the full control effect.

SMILES	IL1B secr inh	HT1080 IDH1KD tx	TDP1 cell CPT	HT1080NT lethal	DT40 TDP1 no CPT	uPA surface inh
Cc1cnccc1CNC(=O)C1CCC(=O)N(Cc2ccc(Cl)cc2)C1 (stereo not drawn)	-4	18%	12%	8%	20%	6%
COCCn1c(SCC(=O)Nc2cc(C)nn2-c2ccccc2)nnc1-c1ccncc1	8	12%	7%	1%	-14%	3%
COc1cc(NC(=O)Cn2cnc3c(NCc4ccccc4)ncnc32)cc(OC)c1OC	23	-20%	3%	-25%	3%	1%
COc1cccc(CNC(=O)C2CCCN(c3nc4ccccc4n4cccc34)C2)c1 (stereo not drawn)	.	.	?	.	15µM*	.
CC(C)c1ccc(NC(=O)CSc2nc3ccsc3c(=O)n2CCC(=O)O)cc1	45	8%	4%	-1%	20%	5%
CCc1nn2c(=O)cc(COC(=O)c3cccc(NC(=O)COc4ccccc4F)c3)nc2s1	.	.	18µM*	.	?	.
CN(C(=O)CN1C(=O)S/C(=C\c2ccccc2)C1=O)C1CCS(=O)(=O)C1 (stereo not drawn)	-7	0%	16%	0%	-4%	11%
CN1C(=O)/C(=N\OC(=O)c2cccc3ccccc23)c2ccccc21	-100*	?	12µM*	13µM*	13µM*	0%
O=C(COC(=O)[C@@H]1CC(O)CN1S(=O)(=O)c1ccc(Cl)cc1)NC(=O)NCc1ccccc1 (stereo partly drawn)	2	-1%	-2%	5%	5%	4%
CCOc1ccccc1OCCCCn1c(-c2ccc(Cl)cc2)nc2ccccc2c1=O	.	.	?	.	-9%	.
Cc1cccc(NC(=O)CSc2nnc(CNC(=O)c3ccco3)n2C)c1C	3	-1%	4%	-9%	2%	3%
CCOc1ccccc1NC(=O)CCc1nnc2ccc(N3CCC4(CC3)OCCO4)nn12	-22	4%	3%	-21%	?	-3%
COc1ccccc1NC(=O)C(C)OC(=O)/C(=C/c1ccccc1)NC(C)=O (stereo not drawn)	32	-14%	-1%	-7%	-16%	-7%
Nc1ncnc2c1ncn2[C@@H]1O[C@H](CNC(=O)[C@@H](N)Cc2ccc(C(=O)c3ccccc3)cc2)[C@@H](O)[C@H]1O	-26	13%	1%	16%	-13%	.
Cc1cc(C)c2[nH]c(O)c(N=NC(=S)NCC3CCCO3)c2c1 (stereo not drawn)	-2	15%	6.5µM*	8%	6.5µM*	-8%
Cc1ccccc1Nc1nn2c(=O)c3ccc(C(=O)NCc4ccccc4)cc3nc2s1	.	.	16µM*	.	16µM*	.
CC(C)c1cn(CC[C@@H]2CC[C@@H](NC(=O)C3CCCCC3)[C@@H](CO)O2)nn1	60	8%	-16%	16%	0%	.
CCC(=O)Nc1cccc2cccnc12	11	12%	12%	13%	3%	-6%
CN1CC(=O)N2C(c3cccc([N+](=O)[O-])c3)c3[nH]c4ccccc4c3C[C@H]2C1=O (stereo partly drawn)	-3	-20%	1µM*	-21%	1.8µM*	0.4µM*
Cc1cc(C)nc(NC(=O)/C=C/c2ccc(Cl)cc2Cl)c1	-53*	9%	?	13%	13µM*	1%
Cc1cccc(-c2noc(-c3csc([C@@H]4C[C@H](O)[C@@H](CO)O4)n3)n2)c1	-21	1%	?	?	?	.
Cc1ccc(OCCSc2nc3ncnc(N)c3[nH]2)cc1	-8	-9%	8.2µM*	-10%	?	-7%
CC(C)c1ccc(O)c(NC(=S)NC(=O)c2ccc3c(c2)OCO3)c1	0	15µM*	13µM*	?	15µM*	-22%
Cc1cccc(CNC(=O)c2ccc(N3Cc4ccccc4Oc4ncccc43)s2)c1	.	.	?	.	-83%	.
Cc1ccc(CNC(=O)CN2C(=O)COc3ccc(S(=O)(=O)N4CCC(C)CC4)cc32)cc1	.	.	?	.	-29%	.
SMILES	IL1B secr inh	HT1080 IDH1KD tx	TDP1 cell CPT	HT1080NT lethal	DT40 TDP1 no CPT	uPA surface inh
COc1cccc(Cn2cnc3c(NS(=O)(=O)c4ccc(Cl)cc4Cl)c(C)c(C)cc32)c1	-11	-14%	?	-18%	?	-4%
COc1ccc(N2CCN(C(=O)c3ccc(CS(=O)c4cccc(Cl)c4)o3)CC2)cc1 (stereo not drawn)	-10	-25%	16µM*	-17%	15µM*	.
CC(=O)N1CCN(C(=O)CC2OC(=O)c3ccccc32)CC1 (stereo not drawn)	21	4%	8.2µM*	0%	12µM*	-5%
Cc1cccc(NC(=O)c2ccc3c(O)c(S(=O)(=O)c4ccccc4)c(=O)[nH]c3c2)c1C	.	.	5%	.	6%	.
CSCC[C@@H](CO)NC(=O)[C@H]1O[C@@H](n2ccc(=O)[nH]c2=O)[C@H](O)[C@@H]1O	19	1%	-10%	21%	-7%	.
CCCCC(=O)NNC(=O)N1c2ccccc2Sc2ccccc21	6	3%	1%	0%	-4%	-4%
CCc1nc(C)ccc1OCC(=O)N1CCc2c([nH]c3ccccc23)C1c1ccccn1 (stereo not drawn)	?	-18%	21µM*	-12%	23µM*	10%
Cc1ccc(NC(=O)c2nc(S(C)(=O)=O)ncc2N(Cc2ccco2)Cc2cccs2)c(C)c1	.	.	?	.	21µM*	.
Cc1ccc(OCC(=O)N(C)CC(=O)Nc2ccc(F)c(F)c2F)cc1	-65*	-5%	-25%	-3%	-3%	0%
COc1ccccc1N1CCN(S(=O)(=O)CCNC(=O)COc2ccc(C(C)C)cc2)CC1	.	.	?	.	16µM*	.
Cc1ccc(N2CCN(S(=O)(=O)c3ccc4c(c3)oc(=O)n4C)CC2C)cc1 (stereo not drawn)	13	-4%	?	-10%	-9%	1%
CCCn1cc(C(=O)N(C)C2CCCN(Cc3ccccc3F)C2)c(C)n1 (stereo not drawn)	7	2%	12%	0%	-1%	14%
O=C(C1=NOC(CNc2ncc(C(F)(F)F)cc2Cl)C1)N1CCOCC1 (stereo not drawn)	22	-11%	0.46µM*	-1%	-9%	1%
COc1ccc(-c2nc3ccccc3n3c(-c4cccc(C)c4)c4c(=O)n(C)c(=O)n(C)c4c23)cc1	.	.	18µM*	.	-73%	.
N#Cc1ccc(OCc2c(-c3ccccc3)nnn2CC(=O)O)cc1	1	13%	7%	3%	-1%	.
Nc1c(-c2nc(-c3ccccc3)no2)nnn1CC(=O)Nc1ccccc1	.	.	-36%	.	-26%	.
O=C(CSc1ccccc1C(=O)O)NC1CCCCCC1	19	5%	7%	6%	-2%	-1%
Cc1cc(Nc2cccc(Cl)c2)nc2ccc(NC(=O)Cc3ccc(Cl)cc3)cc12	.	.	18µM*	.	?	.
C[C@@H]1CN([C@H](C)CO)C(=O)CCCn2nncc2CO[C@H]1CN(C)C(=O)Nc1ccc(N2CCN(C)CC2)cc1	77	-6%	?	-1%	10%	.
COc1ccccc1N1C(C)=CC(=C(C#N)c2nc3ccccc3s2)C=C1C	18	-12%	8.2µM*	-13%	13µM*	-3%
COc1ccc(Cc2c(C3CCCCC3)nc3cc(C)c(Br)c(C)n23)c(C)c1	0	3%	-5%	4%	?	.
Cc1ccc(NC(=O)c2cnn3c2NC(c2ccccc2)=CC3c2ccccc2)cc1 (stereo not drawn)	.	.	10µM*	.	?	.

Compound activity deposited in PubChem BioAssay by National Center for Advancing Translational Sciences (NCATS).
